# Assay results: PubChem BioAssay (NCATS)
# Records with an inconclusive call do not appear. Entries that show only a call come without a potency. Active and inactive are the calls of the source. The call rests on the fitted dose curve; in most records, active means well fitted curve in the direction sought with a large enough effect; inconclusive means small, poorly fitted or top-dose-only effect, or another doubt; inactive means no such curve, though single readings can be large; an effect the other way counts as inactive or inconclusive.
# Columns and labels:
# [1] = qHTS assay to identify small molecule inhibitors of chordoma cells - UCH-1 (AID 1259355); further: nearly all actives have a fitted effect of over 55% in size
# Method in brief: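 Cells (800/well) were seeded and left overnight at 37 C, 5% CO2, then treated with drugs at 15 concentrations plus a combination mix of auranofin, camptothecin, doxorubicin, rubitecan and topotecan. Viability after 48hr was read by CellTiter-Glo luminescence.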
# [2] = qHTS assay to identify small molecule inhibitors of chordoma cells - UCH-2 (AID 1259356); further: series mostly up to about 46 µM
# [3] = P-glycoprotein substrates identified in KB-3-1 adenocarcinoma cell line, qHTS therapeutic library screen (AID 1346986); further: nearly all actives have a fitted effect of over 60% in size
# Method in brief: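 Compounds were tested in dose-response against KB-3-1 and KB-8-5-11 cells at 37 degree C for 72 h, and viability was measured by luminescence. AC50 values came from curve fitting with class-based activity calls.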
# [4] = Identifying Small Molecule Inhibitors of Pancreatic Cancer Stem Cells (Panc1, Adherent) (AID 1259362); conditions: Potency: viability; further: potency means the concentration at half of the fitted maximal effect
# Method in brief: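 Pre-formed 14-day tumor spheroids or adherent cells dosed and incubated 48 h, 37C, 5% CO2. Viability assessed by CellTiter-Glo.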
# [5] = Identifying Small Molecule Inhibitors of Pancreatic Cancer Stem Cells (A2780, Spheroid) (AID 1259357); conditions: Potency: A2780 spheroid viability;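 further: spheroids pre-formed over 14 days in stem cell medium on hydrogel; compound exposure lasted 48 h before the ATP luminescence read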
# Method in brief: (§1)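 After a 4 h attachment period, compounds were pinned into wells and cultures held 48 h under standard incubator conditions. Viability was then measured as CellTiter-Glo luminescence following 10 min at room temperature.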
# [6] = Identifying Small Molecule Inhibitors of Pancreatic Cancer Stem Cells (SN12C, Adherent) (AID 1259358);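 further: cell survival measured after 48 h of compound exposure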
# Method in brief: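 Spheroids grown 14 days in stem cell media on hydrogel-coated nonadherent plates; 2D lines seeded directly. Compounds added after 4 h attachment, 48 h at 37C, 5% CO2; CellTiter-Glo luminescence normalized to DMSO (no inhibition) and no-cell wells (full inhibition).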
# [7] = Identifying Small Molecule Inhibitors of Pancreatic Cancer Stem Cells (SN12C, Spheroid) (AID 1259360); conditions: Potency: SN12C spheroid viability
# Method in brief: as §1
structure (smiles),measurement,setting,value
CCCCCCCCOc1ccccc1C(=O)Nc1ccc(C(=O)OCC[N+](C)(CC)CC)cc1,Potency,[1],inactive
same,Potency,[2],inactive
CN(c1nccc(=O)[nH]1)C1CCN(c2nc3ccccc3n2Cc2ccc(F)cc2)CC1,Potency,[1],inactive
same,Potency,[2],inactive
same,Potency,[3],inactive
O=C1CCc2ccc(OCCCCN3CCN(c4cccc(Cl)c4Cl)CC3)cc2N1,Potency,[2],inactive
COc1cc(C(C)=O)ccc1OCCCN1CCC(c2noc3cc(F)ccc23)CC1,Potency,[3],inactive
Cc1cccc(C)c1OCC(=O)N[C@@H](Cc1ccccc1)[C@@H](O)C[C@H](Cc1ccccc1)NC(=O)[C@H](C(C)C)N1CCCNC1=O,Potency,[1],inactive
same,Potency,[2],inactive
Cc1nc(Nc2ncc(C(=O)Nc3c(C)cccc3Cl)s2)cc(N2CCN(CCO)CC2)n1,Potency,[4],20.9 µM (active)
CCOC(=O)C1=C(O)C(=O)N(Cc2ccccc2)C1,Potency,[5],inactive
same,Potency,[6],inactive
same,Potency,[7],inactive
